In PubChem BioAssay AID1030 (National Center for Advancing Translational Sciences (NCATS), 2008):
The whole screen tested about 220,000 compounds, of which about 16,000 (7.3%) were called active. Not shown: some 25% with an inconclusive outcome. This excerpt belongs to a sample that is enriched for actives. Unmarked numbers belong to inactive results. The call rests on the fitted dose curve; in most records, active means well fitted inhibition curve with a large enough effect (not every such curve was filed as active); inconclusive means small, poorly fitted or top-dose-only effect, or another doubt; inactive means no such curve, though single readings can be large or run the other way.

biological target: Aldehyde dehydrogenase 1A1 (Homo sapiens) (UniProt P00352); assay: qHTS Assay for Inhibitors of Aldehyde Dehydrogenase 1 (ALDH1A1); conditions: Purified ALDH1A1, NADH fluorescence, propionaldehyde substrate; series mostly up to 75.3 µM; activity, negative = inhibition: at the top concentration;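 on activity, negative = inhibition: plate controls were no enzyme wells and a reference inhibitor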
Sequence (P00352 whole entry, looked up): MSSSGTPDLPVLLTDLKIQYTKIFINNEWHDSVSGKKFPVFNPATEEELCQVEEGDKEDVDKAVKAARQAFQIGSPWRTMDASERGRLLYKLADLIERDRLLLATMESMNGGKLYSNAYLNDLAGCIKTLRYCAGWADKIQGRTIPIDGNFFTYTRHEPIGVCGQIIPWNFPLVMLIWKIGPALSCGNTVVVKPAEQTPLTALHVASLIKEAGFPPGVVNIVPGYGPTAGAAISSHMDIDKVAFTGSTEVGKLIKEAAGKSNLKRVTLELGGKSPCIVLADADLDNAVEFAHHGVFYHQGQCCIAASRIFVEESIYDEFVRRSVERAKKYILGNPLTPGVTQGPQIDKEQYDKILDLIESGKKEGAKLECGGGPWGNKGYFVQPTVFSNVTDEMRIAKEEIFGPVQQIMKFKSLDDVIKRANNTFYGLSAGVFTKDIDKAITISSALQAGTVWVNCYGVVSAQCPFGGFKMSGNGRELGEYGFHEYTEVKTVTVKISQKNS
Potency means the concentration at half of the fitted maximal effect.

| Structure (SMILES) | activity, negative = inhibition [%] | Potency |
| --- | --- | --- |
| Cc1ccc(C(=O)Cn2cccn2)cc1 | -4.42 |  |
| O=C(Cn1ncc(N2CCCC2)c(Br)c1=O)c1ccc(Cl)cc1 | 1.58 |  |
| Cc1nc2cc(NC(=O)NC3CC3)ccc2n1C | -9.58 |  |
| O=c1c2ccccc2oc2nc(C3CCCCC3)n(Cc3ccco3)c(=O)c12 | -10.5 |  |
| O=C(O)CCN(Cc1ccccc1)S(=O)(=O)c1c(Cl)cccc1Cl | -4.7 |  |
| COc1cc(C2C(N3C(=O)c4ccccc4C3=O)C(=O)N2c2ccc(C)c(C)c2)cc(OC)c1OC (centres undefined) | 3.1 |  |
| S=C(NCc1ccc2c(c1)OCO2)NCc1ccco1 |  | 20 µM (active) |
| CC(OC(=O)CNS(=O)(=O)/C=C/c1ccccc1)C(=O)Nc1ccc(S(=O)(=O)N2CCCC2)cc1 (centres undefined) |  | 1.26 µM (active) |
| O=C(CNC(=O)C(c1ccccc1)c1ccccc1)N/N=C\c1ccc2c(c1)OCO2 | 4.74 |  |
| COc1ccc(NC(=O)C(Br)C(C)C)cc1 (centres undefined) | 8 |  |
| COc1ccc(Cl)cc1NC(=O)NC(C)C(C)(C)C (centres undefined) | 10.4 |  |
| COc1ccc(S(=O)(=O)N2CCC(C(=O)OCC(=O)c3ccccc3)CC2)cc1[N+](=O)[O-] | -0.868 |  |
| O=C1C(=O)N(c2ccccc2)c2ccccc21 |  | 6.31 µM (active) |
| COc1cccc2cc(/C(C)=N/NC(=O)c3ccco3)oc12 | -2.36 |  |
| CCOc1ccccc1/C=N/NC(=O)CNC(=O)COc1ccccc1 | -5.79 |  |
| COc1ccc(C(=O)OCC(=O)NCC2CCCCC2)cc1S(=O)(=O)N1CCCc2ccccc21 |  | 20 µM (active) |
| Nc1nc(O)c(CC(=O)O)s1 | 3.26 |  |
| Cc1ccc(N(C(=O)Cc2cccs2)C(C(=O)NCC2CCCO2)c2ccncc2)cc1 (centres undefined) | -12.7 |  |
| O=C(c1cccc(F)c1)N1CCC2(CC1)CCN(c1ccccc1)CC2 | -3.17 |  |
| COc1ccc(CCNC(=O)CC2SC(=Nc3cc(C)cc(C)c3)NC2=O)cc1OC (centres undefined) |  | 12.6 µM (active) |
| Cc1sc2nc(CC(N)=O)[nH]c(=O)c2c1-c1ccccc1 |  | 7.08 µM (active) |
| COC(=O)N/N=C/c1ccc(/C=N/NC(=O)OC)cc1 | 1.22 |  |
| CC1CC(C)CN(CC(=O)Nc2ccc(S(N)(=O)=O)cc2)C1 (centres undefined) |  | 8.91 µM (active) |

| Structure (SMILES) | activity, negative = inhibition [%] | Potency |
| --- | --- | --- |
| CCCCC[C@H](O)/C=C/[C@@H]1[C@@H](CC(=O)CCC(=O)O)[C@@H](O)C[C@H]1O | 3.43 |  |
| Cc1cc(C)nc(SCC(=O)N(C)C)n1 | 13.8 |  |
| CN(CC(=O)NCCc1ccccn1)S(=O)(=O)c1ccc(Cl)cc1 | -1.89 |  |
| Cc1ccccc1OCc1nnc(SCC(=O)N2c3ccccc3Sc3ccc(Cl)cc32)o1 |  | 10 µM (active) |
| CC(=O)N1CCN(S(=O)(=O)c2c(F)cc(F)c(Cl)c2F)CC1 | 8.19 |  |
| CCn1c(SCC(=O)NCC2CCCO2)nc2cc(S(=O)(=O)N3CCCCC3)ccc21 (centres undefined) | -10.7 |  |
| O=C(NNC(=O)C1CCN(c2ncccn2)CC1)c1ccccc1 | 5.47 |  |
| Cc1cc([N+](=O)[O-])nn1CCCC(=O)Nc1cccnc1Cl | 5.05 |  |
| O=C(C(=O)N1CCc2ccccc2C1)c1c[nH]c2ccccc12 | -2.78 |  |
| COC(=O)[C@H](Cc1ccccc1)NC(=O)[C@@H]1C[C@H]1[C@@H](NC(=O)OCc1ccccc1)c1ccccc1 | 17.6 |  |
| Cc1ccc(/C=C(\C#N)C(=O)Nc2cccc3ncccc23)o1 |  | 8.91 µM (active) |
| O=C(CN1CCN(C(=O)c2cccc(F)c2)CC1)Nc1ccccc1F |  | 12.6 µM (active) |
| COc1ccc(N2CC(C)Cn3c2nc2c3c(=O)n(Cc3ccccc3F)c(=O)n2C)c(OC)c1 (centres undefined) |  | 17.8 µM (active) |
| COCCCNC(=O)c1c(F)c(F)c(F)c(F)c1F | 9.81 |  |
| CCOc1ccc(CCN2C(=O)c3cccnc3C2=O)cc1OCC | 4.81 |  |
| CCN(CC)S(=O)(=O)c1ccc(N2CCOCC2)c(C(=O)O)c1 | 5.53 |  |
| CC(=O)Nc1ccc(/C=N/NC(=O)c2cccs2)cc1 | 3.71 |  |
| CSc1nc2nc(-c3cccc(C(F)(F)F)c3)ccn2n1 | 0.606 |  |
| CCSc1nnc(NC(=O)c2ccc(C)cc2)s1 | -8.87 |  |
| CC1CCC2(CC1)NC(=O)N(Cc1nnc(-c3cccs3)o1)C2=O (centres undefined) | -3.25 |  |
| O=C(N/N=C/c1ccc2c(c1)OCO2)c1ccc(Cn2cc([N+](=O)[O-])cn2)o1 | -3.18 |  |
| O=C(COC(=O)c1ccc(O)cc1)Nc1nccs1 | -0.667 |  |
| COc1ccc(NC(=O)C(=O)NCC(=O)Nc2cccc(C(F)(F)F)c2)cc1 | 0.589 |  |

| Structure (SMILES) | activity, negative = inhibition [%] | Potency |
| --- | --- | --- |
| Cc1nn2cc(-c3ccc(Cl)cc3)cnc2c1Br | 8.36 |  |
| OCCC1CN(Cc2cccn2-c2nccs2)CCN1CCc1ccccc1 (centres undefined) | 11.6 |  |
| Cc1ccc(CN2CCN(Cc3cccc(C)n3)CC2CCO)cc1 (centres undefined) | -7.49 |  |
| CC(C)N1CCC(N2CCN(Cc3cccnc3)CC2CCO)CC1 (centres undefined) | 1.27 |  |
| CN(C)c1nnnn1-c1ccc(Cl)cc1 | 8.16 |  |
| COc1cccc(C(=O)Nc2c3c(nn2-c2cccc(C)c2C)CS(=O)(=O)C3)c1OC | -5.86 |  |
| O=C(CCCNS(=O)(=O)c1cccc2nsnc12)NCCN1CCN(c2ccccc2F)CC1 | -3.87 |  |
| O=S(=O)(NC1CC1)c1ccc2c3c(cccc13)CC2 | -5.31 |  |
| CC1=C(C/C=C(\C)CCCC(C)CCCC(C)CCCC(C)C)C(=O)c2ccccc2C1=O (centres undefined) | -3.01 |  |
| O=C(Nc1cc(Cl)cc(Cl)c1)C(NCCCO)c1ccccc1 (centres undefined) |  | 1.26 µM (active) |
| O=C(Nc1ccncc1)c1ccccc1[N+](=O)[O-] | 3.73 |  |
| CC(C)(C)NC(=O)NCc1ccco1 | 8.98 |  |
| CN1CCN(c2ccc(S(=O)(=O)Nc3ccccc3)cc2[N+](=O)[O-])CC1 | -5.79 |  |
| Cc1cn(C)c(=O)n(C)c1=O | -1.22 |  |
| COc1ccc(C(=O)NC(=S)NNC(=O)CCc2ccccc2)cc1 |  | 25.1 µM (active) |
| O=[N+]([O-])c1ccc(Sc2n[nH]c(-c3ccco3)n2)nc1 | 5.62 |  |
| O=C(NCCOCc1ccc(Cl)cc1)c1ncn[nH]1 | 10.1 |  |
| COc1ccc(C(=O)COC(=O)COc2ccc(C)c(C)c2)cc1 | -12.5 |  |
| CCCCCCC(=O)N(O)C1CC(=O)N(c2ccccc2)C1=O (centres undefined) |  | 0.316 µM (active) |
| CN(CC(=O)NC1CCCC1)S(=O)(=O)c1cnc[nH]1 | 15.3 |  |
| COc1cc(/C=N\NC(=O)C2C(=O)NCC2c2ccccc2)cc(OC)c1O (centres undefined) | -7.71 |  |
| COc1ccc(-n2c(C)nc3c(cnn3-c3ccccc3)c2=O)cc1 | -5.74 |  |
| Cc1c(C(=O)O)nnn1-c1nonc1N | 3.6 |  |
